Records with an inconclusive call do not appear. The source made the active and inactive calls. Calls come from the whole dose curve; as a rule, active = well fitted cell-killing curve with a large enough effect; inconclusive = small, poorly fitted or top-dose-only effect, or effect the other way; inactive = no such curve, though single readings can be large or run the other way.
Tested on: JEG-3
Assay: Confirmatory qHTS for gynecologic anti-cancer compounds from libraries of approved drugs and bioactive compounds; note: nearly all actives have a fitted effect of over 55% in size
Conditions: gynecologic cancer cell panel viability, ATPlite luminescence, 48 h; series mostly up to 57.6 µM
In short: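 Cells (1,000/well) were plated, left 16 h at 37 C/5% CO2, then given compound at 11 concentrations (1:3) from 57.5 uM to 0.977 nM for 48 h. ATPlite luminescence after 15 min at room temperature gave IC50 values.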
Potency is the fitted concentration of half-maximal effect.

| SMILES | Potency |
| --- | --- |
| CCN1CCN(C(=O)Cc2ccc(Nc3ncc(F)c(Nc4ccc(C(=O)Nc5ccccc5Cl)cc4)n3)cc2)CC1 | inactive |
| Cc1sc2c(c1C)C(c1ccc(Cl)cc1)=NC(CC(=O)OC(C)(C)C)c1nnc(C)n1-2 (centres undefined) | 1930 nM (active) |
| CCC(=O)O[C@H]1CC[C@H]2[C@@H]3CCC4=CC(=O)CC[C@]4(C)[C@H]3CC[C@]12C | inactive |
| C[C@]12CC[C@H]3[C@@H](CCC4=CC(=O)CC[C@@H]43)[C@@H]1CC[C@@H]2OC(=O)CCc1ccccc1 | inactive |
| O=C(O)Cc1ccccc1 | inactive |
| CCOc1ccccc1-n1c(C(C)N2CCN(C(=O)COc3ccc(Cl)cc3)CC2)nc2ccccc2c1=O (centres undefined) | 10900 nM (active) |
| C=C(C)[C@H]1Cc2c(ccc3c2O[C@@H]2COc4cc(OC)c(OC)cc4[C@@H]2C3=O)O1 | 27.3 nM (active) |
| C/C=C(/C)C(=O)O[C@H]1C(C)=C2[C@H]([C@@H]1OC(=O)CCCCCCC)[C@@](C)(OC(C)=O)C[C@H](OC(=O)CCC)[C@@]1(O)[C@H]2OC(=O)[C@@]1(C)O | 54.4 nM (active) |
| C[C@H]1CCC/C=C/C2C[C@H](O)C[C@H]2[C@H](O)/C=C/C(=O)O1 (some centres undefined) | 344 nM (active) |

— PubChem BioAssay AID1345085 (National Center for Advancing Translational Sciences (NCATS), 2018)
